{
  "source": "PubChem BioAssay (NCI)",
  "note": "The panel holds about 83,000 compounds, 20% with a hit somewhere; the sample as a whole holds those more often.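 Assay: single dose, 48 h. Readout: percent growth (0 = no net growth; negative = cell death). Active: <10.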 Calls of active or inactive are those of the source.",
  "data": [
    {"tested_on": "OVCAR-8 ovarian", "assay": "NCI-60 one-dose screen, 48 h (100 = growth as untreated, 0 = no growth, -100 = all killed)", "settings": "10 µM", "values": [
      {"compound": "C/C(=C\\c1cc(Cl)ccc1OCC(=O)O)[N+](=O)[O-]", "growth": "100% (inactive)"},
      {"compound": "CCN=c1cc2sc3cc(NCC)c(C)cc3nc-2cc1C", "growth": "-16.3% (active)"},
      {"compound": "Clc1ccc(-c2nnc(-c3cccc4ccccc34)o2)cc1", "growth": "94.7% (inactive)"},
      {"compound": "COc1cc(OC)c2ccc(=O)oc2c1", "growth": "103% (inactive)"},
      {"compound": "COc1ccc(Oc2c(I)cc(CC(NC(C)=O)C(=O)O)cc2I)cc1", "note": "(stereo unspecified)", "growth": "83.2% (inactive)"},
      {"compound": "Cc1cc2ccccc2c(O)c1C#N", "growth": "99.7% (inactive)"},
      {"compound": "CN(C)/N=C/c1ccccc1O", "growth": "91.3% (inactive)"},
      {"compound": "Cc1cc(C(C)(C)C)cc(C)c1Br", "growth": "111% (inactive)"},
      {"compound": "COc1cc(C2c3cc4c(cc3C3OC(=O)C2C3CO)OCO4)cc(OC)c1OC", "note": "(stereo unspecified)", "growth": "3.3% (active)"},
      {"compound": "CCCC1(c2ccccc2)NC(=O)NC1=O", "note": "(stereo unspecified)", "growth": "111% (inactive)"},
      {"compound": "CN(C)c1ccc(S(=O)(=O)O)cc1", "growth": "101% (inactive)"},
      {"compound": "Clc1ccc(-c2n[nH]c3c2Cc2ccccc2-3)cc1Cl", "growth": "110% (inactive)"},
      {"compound": "S=C1CCCCCN1", "growth": "104% (inactive)"},
      {"compound": "CCCOC(=O)C(O)c1ccccc1", "note": "(stereo unspecified)", "growth": "114% (inactive)"},
      {"compound": "O=S(=O)(O)c1ccc(O)c2ccccc12", "growth": "113% (inactive)"},
      {"compound": "N/N=C(/Cc1ccccc1)NNC(N)=S", "growth": "108% (inactive)"}
    ]}
  ]
}
